The panel holds about 83,000 compounds, 20% with a hit somewhere; the sample as a whole holds those more often.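 Cells were grown in 96-well plates and exposed to the test compound at a single concentration for 48 hours; results are reported as percent growth, with values below 10 considered active.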 Active and inactive are the calls of the source.
Experiments:
Test in all cases: NCI-60 one-dose screen, 48 h (100 = growth as untreated, 0 = no growth, -100 = all killed)
Conditions in all cases: 10 µM unless noted
[1] = system: SR leukemia
[2] = system: RPMI-8226 leukemia
[3] = system: OVCAR-8 ovarian
[4] = system: OVCAR-5 ovarian
[5] = system: OVCAR-4 ovarian
[6] = system: SK-OV-3 ovarian
[7] = system: IGROV1 ovarian
[8] = system: OVCAR-3 ovarian
[9] = system: HS 578T breast
[10] = system: NCI/ADR-RES ovarian

Measured: growth

CS(=O)(=O)c1ccc(C(=O)N/N=C/c2cccc3ccccc23)cc1
inactive: [1] 32.5% | [2] 87.7% | [3] 83.9% | [4] 109% | [5] 113% | [6] 78.1% | [7] 63.3% | [8] 67.8% | [9] 85.1% | [10] 73.5%

Cc1cccc2nc3ccccc3c(Nc3ccc(NS(C)(=O)=O)cc3)c12
inactive: [2] 52.3% | [3] 39.8% | [4] 62.1% | [5] 77.5% | [6] 41% | [7] 43.1% | [8] 74.3% | [9] 87.8% | [10] 80.8%
active: [1] -3.06%

COc1ccc(-c2conc2-n2nc(-c3ccccc3)nc2-c2ccccc2)cc1
inactive: [1] 76.2% | [2] 106% | [3] 110% | [4] 104% | [5] 104% | [6] 107% | [7] 101% | [8] 131% | [9] 111% | [10] 99.1%

CN(C)CCCn1c(=O)c2cc([N+](=O)[O-])ccc2c2cnc3[nH]ccc3c21
active: [1] -27.6%
inactive: [2] 45.4% | [3] 35.1% | [4] 73.1% | [5] 61% | [6] 63.8% | [7] 54.9% | [8] 68.2% | [9] 75.3% | [10] 51.7%

CN(C)CC(=O)c1ccc2cc(Br)c3ccccc3c2c1
inactive: [1] 13.4% | [2] 46.9% | [3] 57.9% | [4] 83.7% | [5] 72.2% | [6] 69.7% | [7] 38.5% | [8] 85.8% | [9] 55.4% | [10] 72.8%

CC(C)CCC(=O)[C@@H](C)[C@H]1[C@@H](OC2OCC(O)C(O)C2NS(C)(=O)=O)C[C@H]2[C@@H]3CC=C4C[C@@H](O)CC[C@]4(C)[C@H]3CC[C@]12C (stereo partly drawn)
inactive: [1] 17% | [3] 35.4% | [4] 64.5% | [5] 75.5% | [7] 61.2% | [8] 68.8% | [10] 82.7%
active: [2] -26.1% | [6] 0.627% | [9] -4.14%

CN1C(=O)N(C)C2C1NN=c1s/c(=C\c3ccsc3)c(=O)n12 (stereo not drawn)
inactive: [1] 20.6% | [2] 58% | [3] 59.5% | [4] 72.6% | [5] 89.5% | [6] 59.7% | [7] 46.9% | [8] 14.9% | [9] 53.9% | [10] 39.8%

N=C(N)c1ccc(-c2ccc(-c3ccco3)o2)cc1F
active: [1] -9.28% | [2] -23.2%
inactive: [3] 45% | [4] 17.8% | [5] 42% | [6] 40.1% | [7] 11.9% | [8] 54.1% | [9] 48.8% | [10] 45.2%

COc1ccc(/C=N/NC(N)=S)c(OC)n1
inactive: [1] 88.3% | [2] 94.8% | [3] 97.7% | [4] 109% | [5] 93.9% | [6] 114% | [7] 100% | [8] 111% | [9] 103% | [10] 109%

COc1ccc(-c2nc3c(c(-c4ccc(Cl)cc4)nn3-c3ccccc3)c(-c3ccc(O)cc3)c2C#N)cc1
inactive: [3] 61.3% | [4] 78.9% | [5] 47.5% | [6] 84.5% | [7] 72.4% | [8] 34.1% | [9] 24.6% | [10] 54.6%
active: [1] -29.9% | [2] -33%

CC[C@H](C)[C@H](N)C(=O)O
inactive: [1] 90.7% | [2] 104% | [3] 107% | [4] 97.7% | [5] 109% | [6] 107% | [7] 106% | [8] 111% | [9] 91.7% | [10] 104%

Oc1c(C(Nc2ccccc2Br)c2ccccc2)ccc2cccnc12 (stereo not drawn)
active: [1] 1.95% | [10] 2.07%
inactive: [2] 45.8% | [3] 23.5% | [4] 44.5% | [5] 31.4% | [6] 35.2% | [7] 20.1% | [8] 32.8% | [9] 59.2%

S=C(Cc1ccccc1)N1CCN(c2ccccc2Cl)CC1
inactive: [1] 70.3% | [2] 95.1% | [3] 99.1% | [4] 97.6% | [5] 105% | [6] 101% | [7] 110% | [8] 106% | [10] 96.7%

CCCCCN(CCCCC)C(=O)C(CCC(=O)O)NC(=O)c1ccc(Cl)c(Cl)c1 (stereo not drawn)
inactive: [1] 94.4% | [2] 118% | [3] 106% | [4] 102% | [5] 115% | [6] 114% | [7] 107% | [8] 113% | [9] 102% | [10] 106%

CC(C)OC1OC(OC(C)C)C(OC(C)C)OC1OC(C)C (stereo not drawn)
inactive: [1] 100% | [2] 94.5% | [3] 94.4% | [4] 102% | [5] 88.9% | [6] 113% | [7] 93.9% | [8] 99.5% | [9] 101% | [10] 105%

O=c1c2cc(Cl)ccc2oc2ccc(OCCCCCN3CCCCC3)cc12
inactive: [2] 38% | [3] 55.1% | [4] 75.4% | [5] 80.6% | [6] 98.3% | [7] 72% | [8] 67.1% | [9] 80.5% | [10] 71%
active: [1] 7.54%

C=C1C(=O)O[C@H]2[C@H]1CC/C(COC(=O)NCc1[nH]nc3ccccc13)=C\CC[C@@]1(C)O[C@@H]21
inactive: [3] 35.3% | [4] 58.5% | [5] 67.9% | [6] 75.6% | [9] 62.5% | [10] 85.7%
active: [1] 4.38% | [2] -10.2% | [7] -20.8% | [8] 5.37%

COc1ccccc1CNCCCN1C(=O)c2ccc3c4c(ccc(c24)C1=O)C(=O)N(CCCOCCCCOCCCN)C3=O
inactive: [6] 25.3% | [9] 19.1%
active: [1] 7.67% | [2] -5.62% | [3] -14.6% | [4] -55.9% | [5] -97.1% | [7] -51.8% | [8] -95% | [10] -8.07%

CC[C@]1(O)C[C@H]2CN(CCc3c([nH]c4ccccc34)C(C(=O)OC)(c3cc4c(cc3OC)N(C)[C@H]3[C@@](O)(C(=O)OC)[C@H](OC(C)=O)[C@]5(CC)[C@@H]6C[C@@H]6CN6CC[C@]43[C@@H]65)C2)C1 (stereo partly drawn)
inactive: [2] 42.1% | [3] 19.4% | [5] 29.1%
active: [1] -20.5% | [4] 6.6% | [6] -11.9% | [7] 9.14% | [8] 5.03% | [10] -3.99%

COc1ccc(Cl)cc1Nc1nc(C(F)(F)F)ccc1C(=O)NN
active: [1] 1.9% | [2] 4.71% | [5] -4.08% | [6] 8.79% | [10] 9.26%
inactive: [3] 18.9% | [4] 40.6% | [7] 30.3% | [8] 33.6% | [9] 95.8%

O=C1N(Cc2ccccc2Cl)c2ccccc2C12NN=C(c1ccccc1)S2 (stereo not drawn)
inactive: [1] 40% | [2] 66.3% | [3] 45.8% | [4] 78.6% | [5] 51.8% | [6] 83.2% | [7] 61.7% | [8] 68.7% | [9] 69.6% | [10] 45.2%

CCNCCCn1c2c(c3ccc(Cl)cc3c1=O)C(=O)c1cc(OC)cnc1-2
inactive: [5] 52.2% | [7] 44.7% | [8] 39.1% | [9] 58.8% | [10] 35.5%
active: [1] -63.6% | [2] -48.8% | [3] -30.7% | [4] -11.9% | [6] -11%

CN(C)c1nc(-c2cccs2)n2nc(-c3ccc(Cl)cc3)cc2n1
active: [5] -39.5% | [6] -54.2% | [9] -2.48%
inactive: [1] 58.7% | [2] 74.3% | [3] 11.8% | [4] 75.6% | [7] 11.9% | [8] 14.8% | [10] 38.3%

CCCCCCCCCCCCCCCCCC1=NCCN1CCO
active: [1] 7.41%
inactive: [2] 78.9% | [3] 70.5% | [4] 82.7% | [5] 115% | [6] 97.9% | [7] 25.7% | [8] 77% | [9] 85.8% | [10] 84.5%

COc1ccc(/C=C/C(=O)CCC(=O)O)cc1OC
inactive: [1] 98.5% | [2] 105% | [3] 109% | [4] 95.4% | [5] 99% | [6] 91% | [7] 108% | [8] 109% | [9] 105% | [10] 111%

Cc1cccc(N=NC(=S)NNc2cccc(C)c2)c1
inactive: [1] 107% | [2] 96.4% | [3] 108% | [4] 111% | [5] 101% | [6] 105% | [7] 92.4% | [8] 139% | [9] 116% | [10] 113%

Cc1cc(-c2ccccc2)on1
inactive: [1] 87.3% | [2] 108% | [3] 106% | [4] 106% | [5] 102% | [6] 93.1% | [7] 98.1% | [8] 112% | [9] 104% | [10] 105%

— PubChem BioAssay (NCI)
